Experimental findings from PubChem BioAssay (NCI) are described below.

Holding throughout (test): NCI-60 one-dose screen, 48 h (100 = growth as untreated, 0 = no growth, -100 = all killed)
In one test the test system is HCT-15 colon. Conditions: 10 µM unless noted.
For another test, the system named is HT29 colon. As to conditions: 10 µM unless noted.
For the next test, the system named is SNB-75 CNS. Conditions: 10 µM unless noted.
The next test concerns SNB-19 CNS. As to conditions: 10 µM unless noted.
For the next test, the system named is PC-3 prostate. Conditions: 10 µM unless noted.
In another test the test system is SK-MEL-5 melanoma. Conditions: 10 µM unless noted.
The test system of another test is UACC-62 melanoma. As to conditions: 10 µM unless noted.
Another test relates to LOX IMVI melanoma. As to conditions: 10 µM.
The next test has as its system SK-MEL-28 melanoma. As to conditions: 10 µM unless noted.
In the next test the test system is SK-MEL-2 melanoma. Conditions: 10 µM unless noted.
The test system of a further test is EKVX NSCLC. Conditions: 10 µM unless noted.
The subject of a further test is SN12C renal. Conditions: 10 µM unless noted.
In the next test the test system is UO-31 renal. Conditions: 10 µM unless noted.
For another test, the system named is TK-10 renal. Conditions: 10 µM unless noted.
For a further test, the system named is ACHN renal. Conditions: 10 µM unless noted.
A further test has as its system CAKI-1 renal. As to conditions: 10 µM unless noted.
Another test relates to A498 renal. Conditions: 10 µM unless noted.
In another test the test system is CCRF-CEM leukemia. As to conditions: 10 µM unless noted.
The test system of a further test is MOLT-4 leukemia. Conditions: 10 µM unless noted.
In another test the test system is U251 CNS. As to conditions: 10 µM unless noted.

About 83,000 compounds went through this panel and 20% of them were active in at least one assay; those are over-represented in the sample as a whole.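 Plates (96-well) were seeded with cells, treated with compound at one concentration, and incubated for 48 hours before percent growth was determined.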 Values without a mark were called inactive. The source made the active and inactive calls. How the source made its calls: active means growth percent below 10; inactive means the rest.

On to `O=C(NC1CCCCC1)c1ccc(Cl)cc1`, for which the growth is 108% in the test on HCT-15 colon; 101% in the test on HT29 colon; 90% in the test on SNB-75 CNS; 101% with SNB-19 CNS; 102% with PC-3 prostate; 101% with SK-MEL-5 melanoma. Besides, the growth was 97.6% with UACC-62 melanoma; 97.4% in the test on LOX IMVI melanoma; 112% in the test with SK-MEL-28 melanoma; 115% in the test with SK-MEL-2 melanoma; 98.5% in the test on EKVX NSCLC; 103% in the test with SN12C renal. In addition, the growth in the test on UO-31 renal was 94.7%; in the test with TK-10 renal, 102%; with ACHN renal, 104%; in the test on CAKI-1 renal it was 102%; in the test with A498 renal, 82.4%; in the test on CCRF-CEM leukemia, 98.4%. Moreover, the growth in the test with MOLT-4 leukemia was 95.2%.

Consider `COc1cc(C(=O)N2CCN(c3ccccc3)CC2)c2ccccc2n1`, for which the growth was 18.3% in the test with HCT-15 colon; -19% (active) in the test on HT29 colon; 20.9% in the test on SNB-75 CNS; 28.4% in the test on SNB-19 CNS; 11.1% with U251 CNS; 16.8% in the test with SK-MEL-5 melanoma. Also, the growth with UACC-62 melanoma is 32.6%; with LOX IMVI melanoma, 16.5%; with SK-MEL-28 melanoma, 54.6%; in the test with SK-MEL-2 melanoma it was 3.61% (active); in the test on EKVX NSCLC it was 51.6%; in the test with SN12C renal it was 36.8%. Further, the growth in the test on UO-31 renal was 44.9%; in the test on TK-10 renal, 57.1%; in the test on CAKI-1 renal it was 36.2%; in the test on A498 renal, 32.3%; in the test on CCRF-CEM leukemia it was 29.3%; in the test on MOLT-4 leukemia, 29.9%.

As for `Cc1cc(Nc2ccc3c(c2)OCO3)c2cc3c(cc2n1)OCO3`, the growth with HCT-15 colon is 19.9%; in the test with HT29 colon, 15.8%; in the test with SNB-75 CNS it was 25.6%; in the test with SNB-19 CNS, 0.716% (active); in the test on U251 CNS, 19.9%; in the test on SK-MEL-5 melanoma, 22.6%. Also, the growth was 34% in the test with UACC-62 melanoma; 14.3% in the test on LOX IMVI melanoma; 34.2% in the test on SK-MEL-28 melanoma; 22.5% with SK-MEL-2 melanoma; 44.9% in the test on EKVX NSCLC; 47% with SN12C renal. Also, the growth in the test on UO-31 renal was 28.5%; in the test on TK-10 renal it was 59.7%; with ACHN renal, 50.9%; in the test with CAKI-1 renal it was 19.5%; in the test on A498 renal, -1.69% (active); in the test with CCRF-CEM leukemia, -7.98% (active). Further, the growth in the test with MOLT-4 leukemia was 35.8%.

On to `O=C(O)c1cccc(-n2ncc(Cl)c(Cl)c2=O)c1`, for which the growth was 98.5% in the test on HCT-15 colon; 113% in the test with HT29 colon; 81.1% in the test on SNB-75 CNS; 102% in the test with SNB-19 CNS; 101% in the test on U251 CNS; 98% in the test with SK-MEL-5 melanoma. For the same molecule, the growth in the test with UACC-62 melanoma was 97.2%; in the test on LOX IMVI melanoma, 92.2%; with SK-MEL-28 melanoma, 102%; in the test with SN12C renal it was 100%; in the test on UO-31 renal, 107%; in the test with ACHN renal it was 106%. The growth with CAKI-1 renal is 98.6%; in the test on A498 renal it was 113%; with CCRF-CEM leukemia it was 98.3%; with MOLT-4 leukemia it was 96.5%.

Take `O=c1cc(C(F)(F)F)[nH]c(=S)[nH]1`: the growth in the test with HCT-15 colon was 103%; with HT29 colon, 108%; in the test with SNB-75 CNS it was 102%; in the test on SNB-19 CNS, 94.4%; in the test with U251 CNS, 101%; in the test on SK-MEL-5 melanoma, 98.7%. Also, the growth was 99.5% with UACC-62 melanoma; 105% in the test on SK-MEL-28 melanoma; 111% in the test on SK-MEL-2 melanoma; 95% in the test on EKVX NSCLC; 95% in the test with SN12C renal; 87.3% in the test with UO-31 renal. In addition, the growth in the test with TK-10 renal was 97.7%; in the test with ACHN renal it was 108%; with CAKI-1 renal, 88%; with A498 renal, 139%; in the test with CCRF-CEM leukemia, 119%; in the test with MOLT-4 leukemia, 105%.

For `CCCCCCCCCCCCCCCCCCSC(=N)N`, the growth with HCT-15 colon is 66.6%; in the test on HT29 colon it was 28.4%; in the test with SNB-75 CNS, 88.6%; in the test on SNB-19 CNS, 89.2%; with U251 CNS, 72.3%; in the test with SK-MEL-5 melanoma, 98.3%. For the same molecule, the growth was 77.6% with UACC-62 melanoma; 52.7% in the test with LOX IMVI melanoma; 93.5% with SK-MEL-28 melanoma; 97.6% in the test with SK-MEL-2 melanoma; 88.3% with EKVX NSCLC; 65.6% with SN12C renal. In addition, the growth was 43.2% in the test on UO-31 renal; 65.5% in the test on TK-10 renal; 69.9% in the test on ACHN renal; 79.4% in the test on CAKI-1 renal; 84.7% with A498 renal; 26.2% with MOLT-4 leukemia.

In the case of `C[n+]1c(/C=C\C=C\N2CCCCC2)sc2ccccc21`, the growth in the test on HCT-15 colon is 57.7%; with HT29 colon, 1.33% (active); in the test with SNB-75 CNS it was 14.4%; in the test on SNB-19 CNS, 15.4%; with U251 CNS, 14.5%; in the test on SK-MEL-5 melanoma, -59.7% (active). The growth in the test with UACC-62 melanoma was 3.09% (active); in the test on LOX IMVI melanoma, 14.1%; in the test with SK-MEL-28 melanoma it was 39.4%; in the test on SK-MEL-2 melanoma it was -51.1% (active); in the test with EKVX NSCLC, 5.77% (active); in the test with SN12C renal, 7.71% (active). The growth is 52.1% in the test on UO-31 renal; 22% in the test on TK-10 renal; 66.2% with ACHN renal; 43.5% with A498 renal; 8.73% (active) in the test with CCRF-CEM leukemia; -9.41% (active) in the test with MOLT-4 leukemia.

As to `C=C1CC2(OC1=O)C(=O)N(C)c1ccc(I)cc12` (centres undefined), the growth was -53.7% (active) in the test with HCT-15 colon; -74.7% (active) in the test on HT29 colon; 38.4% in the test with SNB-75 CNS; 64% in the test with SNB-19 CNS; 2.89% (active) with U251 CNS; -92% (active) with SK-MEL-5 melanoma. The growth with UACC-62 melanoma was -61.2% (active); in the test with LOX IMVI melanoma it was -65.4% (active); in the test on SK-MEL-28 melanoma it was -93.6% (active); in the test with SK-MEL-2 melanoma, -73.1% (active); in the test with EKVX NSCLC, -46.4% (active); in the test on SN12C renal it was -12% (active). Moreover, the growth with UO-31 renal is -66% (active); in the test with TK-10 renal, -80.9% (active); with ACHN renal it was -84.5% (active); with CAKI-1 renal it was -91.3% (active); with A498 renal, -13.6% (active); in the test with MOLT-4 leukemia, -50.1% (active).
